Measurements taken from PubChem BioAssay (NCATS).
Inconclusive results are not listed. A number with no mark means an inactive call. Calls come from the whole dose curve; as a rule, active = well fitted curve in the direction sought with a large enough effect; inconclusive = small, poorly fitted or top-dose-only effect, or another doubt; inactive = no such curve, though single readings can be large; an effect the other way counts as inactive or inconclusive.
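Note: cells exposed to compound for 40 hours.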

Experiment: Cell Viability - NIH 3T3 (AID 541);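 note: plate controls were DMSO alone for no effect and tamoxifen positive control for full effect; nearly all actives have a fitted effect of over 25% in size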
Conditions: NIH 3T3 cell viability, qHTS; activity change, negative = cytotoxicity: at 92.2 µM (top of the series)
Procedure, shortened: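 Cells seeded at 1000/well, rested 5 hr at 37 °C, then dosed and incubated 40 hr at 37 °C. CellTiter-Glo added, 20 min room temperature, luminescence read. AC50 by Hill fit.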
In the case of NC(=O)NC(N)=O, the “activity change, negative = cytotoxicity” value is reported as 9.48%.
With CC(=O)Nc1ccccc1C the “activity change, negative = cytotoxicity” value was -0.0181%.
With CCc1ccccc1O the “activity change, negative = cytotoxicity” value was -6.39%.
For Cc1cccc(C)c1, the “activity change, negative = cytotoxicity” value was 7.37%.
With O=C(O)c1ccccc1[N+](=O)[O-] the “activity change, negative = cytotoxicity” value was 3.41%.
With C=CCCCCCCC=C the “activity change, negative = cytotoxicity” value was -19.1%.
For Cc1ccc2c(c1[N+](=O)[O-])C(=O)c1ccccc1C2=O, the “activity change, negative = cytotoxicity” value was -17.6%.
With CC(C)(C)OC=O the “activity change, negative = cytotoxicity” value was -15.7%.
For CC(C)(c1cc(Br)c(OCC(Br)CBr)c(Br)c1)c1cc(Br)c(OCC(Br)CBr)c(Br)c1 (configuration not stated), the “activity change, negative = cytotoxicity” value was -7.27%.
In the case of CCCCCCCCCCCCC1CO1 (configuration not stated), the “activity change, negative = cytotoxicity” value is reported as -2.99%.
With CCCOCC(C)O (configuration not stated) the “activity change, negative = cytotoxicity” value was -11.3%.
In the case of Cc1c(N)cccc1[N+](=O)[O-], the “activity change, negative = cytotoxicity” value is reported as -16%.
In the case of Nc1ccccc1[N+](=O)[O-], the “activity change, negative = cytotoxicity” value is reported as -16.6%.
For O=C(O)c1c(Cl)cccc1Cl, the “activity change, negative = cytotoxicity” value was -20.9%.
For Nc1nc(-c2ccccc2)cs1, the “activity change, negative = cytotoxicity” value was -26.3%.
With CCC(C)=O the “activity change, negative = cytotoxicity” value was -1.28%.
For Nc1c(Cl)cc(Cl)cc1Cl, the “activity change, negative = cytotoxicity” value was -12.2%.
In the case of CCOc1ccccc1N, the “activity change, negative = cytotoxicity” value is reported as 2.22%.
In the case of O=Cc1ccc(CO)o1, the “activity change, negative = cytotoxicity” value is reported as -25.4%.
For C=C(C)C(=O)OCC(C)O (configuration not stated), the “activity change, negative = cytotoxicity” value was 5.28%.
For Nc1ccc(Cl)cc1[N+](=O)[O-], the “activity change, negative = cytotoxicity” value was -20.5%.
With CCCCC=O the “activity change, negative = cytotoxicity” value was 4.73%.
For COC(=O)c1ccccc1, the “activity change, negative = cytotoxicity” value was -3.8%.
In the case of CC(=C/C=C/C(C)=C/C=C/C=C(C)/C=C/C=C(C)/C=C/C(=O)O)/C=C/C(=O)O, the “activity change, negative = cytotoxicity” value is reported as -10%.
In the case of Cc1cccc([N+](=O)[O-])c1C(=O)O, the “activity change, negative = cytotoxicity” value is reported as -0.496%.
For Cc1cc(C)cc(N)c1, the “activity change, negative = cytotoxicity” value was -7.39%.
With C1COC1 the “activity change, negative = cytotoxicity” value was -8.27%.
In the case of O=C(O)c1ccccc1C(=O)O, the “activity change, negative = cytotoxicity” value is reported as -8.95%.
For Cc1c(N)cccc1N, the “activity change, negative = cytotoxicity” value was 5.25%.
For CC(=O)c1cc(C)oc1C, the “activity change, negative = cytotoxicity” value was -4.15%.
For CC(C)=CCl, the “activity change, negative = cytotoxicity” value was 4.89%.
In the case of Fc1ccccc1, the “activity change, negative = cytotoxicity” value is reported as -15%.
In the case of O=[N+]([O-])c1ccc(Cl)cc1Cl, the “activity change, negative = cytotoxicity” value is reported as -9.93%.
In the case of O=[N+]([O-])c1cc(C(F)(F)F)ccc1Cl, the “activity change, negative = cytotoxicity” value is reported as 4.8%.
In the case of CCc1ccccc1, the “activity change, negative = cytotoxicity” value is reported as -13%.
With CCN(CC)c1cccc(O)c1 the “activity change, negative = cytotoxicity” value was -15.4%.
In the case of CC(C)N=C=NC(C)C, the “activity change, negative = cytotoxicity” value is reported as -9.81%.
For CCOC(=O)C(C)C(C)=O (configuration not stated), the “activity change, negative = cytotoxicity” value was -11.9%.

Experiment: Cell Viability - HUV-EC-C (AID 542); note: % is set by controls: 0 for no effect and ±100 for the full control effect; nearly all actives have a fitted effect of over 35% in size
Conditions: HUV-EC-C endothelial cell viability, qHTS; series mostly up to 92.2 µM; activity change, negative = cytotoxicity: at the top concentration
Procedure, shortened: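 Cells were seeded at 1000 per well and incubated 5 hr at 37 °C before compound addition. After 40 hr at 37 °C, CellTiter-Glo reagent was added for 20 min and luminescence read. AC50 values came from Hill-equation modelling.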
With C=C(C)OC(C)=O the “activity change, negative = cytotoxicity” value was -4.82%.
With NC(=O)NC(N)=O the “activity change, negative = cytotoxicity” value was 26.3%.
For CC(=O)Nc1ccccc1C, the “activity change, negative = cytotoxicity” value was 1.75%.
In the case of CCc1ccccc1O, the “activity change, negative = cytotoxicity” value is reported as -21.9%.
For Cc1cccc(C)c1, the “activity change, negative = cytotoxicity” value was 9.47%.
For O=C(O)c1ccccc1[N+](=O)[O-], the “activity change, negative = cytotoxicity” value was 7.11%.
In the case of C=CCCCCCCC=C, the “activity change, negative = cytotoxicity” value is reported as -14.8%.
For Cc1ccc2c(c1[N+](=O)[O-])C(=O)c1ccccc1C2=O, the “activity change, negative = cytotoxicity” value was 12.2%.
For CC(C)(C)OC=O, the “activity change, negative = cytotoxicity” value was -0.283%.
For CC(C)(c1cc(Br)c(OCC(Br)CBr)c(Br)c1)c1cc(Br)c(OCC(Br)CBr)c(Br)c1 (configuration not stated), the “activity change, negative = cytotoxicity” value was -5.57%.
For CCCCCCCCCCCCC1CO1 (configuration not stated), the “activity change, negative = cytotoxicity” value was 13.9%.
For CCCOCC(C)O (configuration not stated), the “activity change, negative = cytotoxicity” value was -9.24%.
In the case of Cc1c(N)cccc1[N+](=O)[O-], the “activity change, negative = cytotoxicity” value is reported as -11.2%.
With Nc1ccccc1[N+](=O)[O-] the “activity change, negative = cytotoxicity” value was -5.25%.
In the case of O=C(O)c1c(Cl)cccc1Cl, the “activity change, negative = cytotoxicity” value is reported as -12.8%.
For Nc1nc(-c2ccccc2)cs1, the “activity change, negative = cytotoxicity” value was -14.9%.
For CCC(C)=O, the “activity change, negative = cytotoxicity” value was 10.4%.
With Nc1c(Cl)cc(Cl)cc1Cl the “activity change, negative = cytotoxicity” value was -11.9%.
In the case of CCOc1ccccc1N, the “activity change, negative = cytotoxicity” value is reported as 4.31%.
With O=Cc1ccc(CO)o1 the “activity change, negative = cytotoxicity” value was -6.12%.
With C=C(C)C(=O)OCC(C)O (configuration not stated) the “activity change, negative = cytotoxicity” value was 6.08%.
For Nc1ccc(Cl)cc1[N+](=O)[O-], the “activity change, negative = cytotoxicity” value was -12.3%.
In the case of CCCCC=O, the “activity change, negative = cytotoxicity” value is reported as 0.989%.
With COC(=O)c1ccccc1 the “activity change, negative = cytotoxicity” value was -4.94%.
With CC(=C/C=C/C(C)=C/C=C/C=C(C)/C=C/C=C(C)/C=C/C(=O)O)/C=C/C(=O)O the “activity change, negative = cytotoxicity” value was 2.13%.
With Cc1cccc([N+](=O)[O-])c1C(=O)O the “activity change, negative = cytotoxicity” value was 5.62%.
With Cc1cc(C)cc(N)c1 the “activity change, negative = cytotoxicity” value was -2.88%.
For C1COC1, the “activity change, negative = cytotoxicity” value was -5.58%.
For O=C(O)c1ccccc1C(=O)O, the “activity change, negative = cytotoxicity” value was 3.8%.
With Cc1c(N)cccc1N the “activity change, negative = cytotoxicity” value was -7.5%.
In the case of CC(=O)c1cc(C)oc1C, the “activity change, negative = cytotoxicity” value is reported as 12.8%.
In the case of CC(C)=CCl, the “activity change, negative = cytotoxicity” value is reported as 19.4%.
With Fc1ccccc1 the “activity change, negative = cytotoxicity” value was 2.21%.
For O=[N+]([O-])c1ccc(Cl)cc1Cl, the “activity change, negative = cytotoxicity” value was 4.8%.
With O=[N+]([O-])c1cc(C(F)(F)F)ccc1Cl the “activity change, negative = cytotoxicity” value was 17.7%.
In the case of CCc1ccccc1, the “activity change, negative = cytotoxicity” value is reported as 0.2%.
With CCN(CC)c1cccc(O)c1 the “activity change, negative = cytotoxicity” value was -12.5%.
For CC(C)N=C=NC(C)C, the “activity change, negative = cytotoxicity” value was -4.24%.
With CCOC(=O)C(C)C(C)=O (configuration not stated) the “activity change, negative = cytotoxicity” value was 8%.
